Experimental findings from PubChem BioAssay are described below.

By viability is commonly meant a read-out of living cells in per cent, often relative to untreated cells. As usually defined, the remaining activity is the signal under treatment as a percentage of the control signal.

Test [1] in a line: P. berghei load reduction in hepatocytes – cell-based, HepG2, luciferase luminescence, HepG2 viability, primary screen (AID 624349; in the data active = parasite load remaining mostly below about 12%, no sharp cut-off; inactive = mostly above about 10%;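 also: 100% = mean of DMSO negative control wells on the same plate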). Conditions: P. berghei liver stage in HepG2, luciferase luminescence, concentration not given here; parasite load remaining: stronger effect = lower value; viability: measured here: HepG2 viability without parasites.
Test [2] in a line: Wnt pathway potentiators raising nuclear beta-catenin – imaging, WNT3A-conditioned medium, mouse C2C12, NPC library, primary screen (AID 1117326; in the data active = nuclear beta-catenin stimulation mostly above about 4.2%, no sharp cut-off; inactive = mostly below about 10%). Conditions: stronger effect = higher value.
Test [3] can be described thus: stimulators of insulin release from INS-1E, primary screen, cell-based, 5 mM glucose, NPC library (AID 1117329;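 active = compound raises insulin release from rat beta cells at 5 mM glucose, no numeric limit stated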). Conditions: rat INS-1E insulin secretion, at 10 µM, stronger effect = higher value.
Test [4] in a line: growth inhibition of GSK3B-pretreated HCT116 cells – cell-based, CellTiter-Glo, 0.2 to 20 µM (AID 1117336;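 active = compounds lowering colon cancer cell viability after pretreatment blocking the GSK3B kinase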). The following applies: HCT116 viability after GSK3B inhibitor, at 20 µM, stronger effect = higher value.
Test [5] in a line: inhibition of endothelial tube formation, primary screen, imaging, VEGF stimulated, CD31 staining, tube area, NPC library (AID 1117340;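 active = compound that reduces growth-factor-driven endothelial tube area in a mixed cell culture, no cutoff stated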). The following applies: VEGF-stimulated ADSC/ECFC co-culture, at 10 µM, stronger effect = higher value.
Test [6] is described as follows: GLP1 release stimulators, primary, NCI-H716, NPC library (AID 1117341;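 active = compound raises GLP1 secretion from the human gut endocrine cells, with no numeric limit stated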). Conditions: NCI-H716 cells, at 10 µM, stronger effect = higher value.
Test [7] is described as follows: HCT116 colon cancer cell growth inhibition, primary screen, CellTiter-Glo luminescence, NPC library (AID 1117342;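 active = compounds that lower survival of HCT116 colon cancer cells in the luminescence readout, no numeric limit stated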). The following applies: at 20 µM (top of the series). (In general: ATP-based viability assays read luminescence as a measure of living cells.)
Test [8] can be described thus: reduced SW480 viability measured with CellTiter-Glo, NPC library, primary (AID 1117343;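 active = compounds that lower viability of the colon cancer cells in the luminescence readout, with no numeric limit stated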). The following applies: CellTiter-Glo luminescence; at 20 µM (top of the series) unless noted.
Test [9] is described as follows: NPC library primary testing for decreased DLD-1 cell viability via CellTiter-Glo (AID 1117346;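 active = compounds that lower survival of DLD-1 colon cancer cells in the luminescence readout, no cutoff given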). Conditions: DLD-1 viability, CellTiter-Glo luminescence; at 20 µM (top of the series).
Test [10] relates to Aerobactin synthetase IucA (Klebsiella pneumoniae). In words: inhibition of K. pneumoniae IucA enzyme – biochemical, Tocris library, absorbance (AID 1345561; call rule not given here;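 also: 100% = enzyme without compound and 0% = no enzyme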). Conditions: purified IucA enzyme assay, absorbance (OD) read-out; stronger effect = lower value;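 tested at 8 µM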.
The nature of test [11]: viability loss with induced miR-34 in A549 – imaging, A549 dox-inducible miR-34, nuclei and caspase counts, primary screen (AID 1347080). The following applies: A549 miR-34 inducible, Hoechst nuclei count, 48 h.
The nature of test [12]: galactose survival enhancers in mitochondrial complex I cybrids – cell-based, galactose medium, ATP luminescence, primary screen (AID 1645843;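 active = z-score of at least 1.8 in each of two replicates, scored against plate mean and spread of sample wells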;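 also: positive z means more ATP and so rescue of galactose-driven cybrid death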). The following applies: complex I mutant cybrid cells, 72 h, stronger effect = higher value.
Test [13] is described as follows: MELAS cybrid and Rieske KO viability enhancers – cell-based, MELAS cybrids, Rieske KO mouse fibroblasts, CellTiter-Glo, primary screen (AID 1508586;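 active = mean z-score across replicates of 1.96 or higher in either the MELAS or the Rieske mutant cell line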;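 also: z relative to plate mean and SD of compound and empty wells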). Conditions: low glucose.
Where [14] appears, read: stronger effect = lower value, cell number ratio, induced over uninduced.
The mark [15] stands for this setting: measured here: relative caspase fold change +Dox/-Dox.
The mark [16] stands for this setting: measured here: total cells with miR-34 induction, stronger effect = lower value.
Where [17] appears, read: measured here: total cells without miR-34 induction.
The mark [18] stands for this setting: MELAS cybrid survival, CellTiter-Glo 48 h, stronger effect = higher value.
Setting [19] is: Rieske KO mouse fibroblast survival, CellTiter-Glo 72 h.

Molecules are shown by their SMILES. “And” between values parts separate entries of the source, which are not always exact repeats. Identical values can stand only once. The source made the active and inactive calls.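 The calls were made as follows, unless noted: active = compounds whose cell count with miR-34 switched on is under 0.7 times the count with it off; inactive = the rest.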

Consider `CN(C)C/C=C(/c1ccc(Br)cc1)c1cccnc1`, for which, in test [1], the parasite load remaining is 94.7% (inactive) and 60.5% (inactive). For the same compound, in test [1], the viability was 85.2% and 195%. Further, the nuclear beta-catenin stimulation in [2] (at 10 µM) is 1.1% (inactive); in [2] (stimulation, at 2 µM), -0.9%. Also, the insulin secretion stimulation in test [3] was 45% (active). The viability decrease in test [4] is -1.3% (inactive). In test [5], the tube area decrease was 9.7% (inactive). Also, the GLP1 secretion stimulation in test [6] is 8% (inactive). Besides, the inhibition of viability in test [7] is 41.9% (inactive). For the same compound, the viability decrease (inhibition) is 52.1% (active) in [8] and 5.9% (inactive) in test [9]. The remaining activity in [10] is 124% (inactive). Further, the fold change is 1.02 (inactive) and 0.948 (inactive) and 0.885 (inactive) in test [11] (setting [14]); 0.961 and 0.963 and 4.02 in test [11] (setting [15]). Also, the cell count in [11] (setting [16]) was 8760 and 8650 and 11500; in [11] (setting [17]), 8570 and 9130 and 13000. In [12], the z-score was -0.1 (inactive) and -0.42 (inactive).

On to `CCN1CCC[C@H]1CNC(=O)c1c(OC)ccc(Br)c1OC`, for which, in [1], the parasite load remaining was 122% (inactive) and 75.7% (inactive). The viability in test [1] is 119% and 100%. The nuclear beta-catenin stimulation is 0.4% (inactive) in [2] (at 10 µM) and -0.6% in test [2] (stimulation, at 2 µM). Besides, in test [3], the insulin secretion stimulation was 6.1% (inactive). The viability decrease in test [4] is -9.5% (inactive). Further, the tube area decrease in test [5] is 19.3% (active). Further, the GLP1 secretion stimulation in test [6] was 0.8% (inactive). For the same compound, in [7], the inhibition of viability was 6.8% (inactive). Moreover, the figures for the viability decrease (inhibition) in [8] and in test [9] were -6.9% (inactive) and 6.8% (inactive), respectively. In test [10], the remaining activity was 89% (inactive). Further, the fold change is 0.989 (inactive) and 0.971 (inactive) and 0.881 (inactive) in test [11] (setting [14]); 0.662 and 1.03 and 1.37 in test [11] (setting [15]). Also, the cell count in test [11] (setting [16]) was 9050 and 9640 and 10200; in test [11] (setting [17]), 9150 and 9920 and 11500. The z-score in test [13] (setting [18]) was 0.167 (inactive) and 0.0526 (inactive); in test [13] (setting [19]), -0.0474 and -0.355; in test [12], 0.63 (inactive) and 0.485 (inactive).

Turning to `CN1CCC(Nc2ncc3ncnc(Nc4ccc(F)c(Cl)c4)c3n2)CC1`, the nuclear beta-catenin stimulation is 11.6% (inactive) in test [2] (at 10 µM) and 0.1% in [2] (stimulation, at 2 µM). In addition, the insulin secretion stimulation in [3] is 5.85% (inactive). In test [4], the viability decrease was 57.4% (active). For the same compound, the tube area decrease in test [5] is -4.5% (inactive). In addition, in [6], the GLP1 secretion stimulation was 6.3% (inactive). In addition, the inhibition of viability in test [7] was 73.7% (active). Moreover, the viability decrease (inhibition) in [8] was 97.8% (active); in test [9], 78.2% (active). In test [10], the remaining activity is 123% (inactive). Besides, the fold change in test [11] (setting [14]) was 1.35 (inactive); in test [11] (setting [15]), 0.869. Also, the cell count in test [11] (setting [16]) came to 3140; in test [11] (setting [17]) it was 2330. The z-score in [12] was -0.455 (inactive).

`Cc1ccc2c(c1)c1c3n2CCNC3CCC1` (stereo not given): in test [1], the parasite load remaining is 192% (inactive). The viability in [1] stood at 76.9%. Moreover, the nuclear beta-catenin stimulation in test [2] (at 10 µM) is 3% (inactive); in test [2] (stimulation, at 2 µM) it was 2%. Also, the insulin secretion stimulation in [3] is 0.5% (inactive). In test [4], the viability decrease was -63.6% (inactive). The tube area decrease in test [5] was 18.5% (inactive). Also, the GLP1 secretion stimulation in test [6] is 11.2% (inactive). The inhibition of viability in test [7] was 44% (inactive). Besides, the viability decrease (inhibition) in test [8] is 73.4% (active); in test [9], 29.4% (inactive). Moreover, the remaining activity in [10] is 98.7% (inactive). In addition, the fold change in [11] (setting [14]) was 0.931 (inactive) and 0.909 (inactive); in test [11] (setting [15]), 0.816 and 0.659. Moreover, the cell count was 8540 and 8100 in [11] (setting [16]); 9170 and 8920 in [11] (setting [17]). The results for the z-score in [13] (setting [18]), in test [13] (setting [19]) and in [12] were 0.468 (inactive), -0.847 and -0.41 (inactive), respectively.
